BAZ2B block = blocks human BAZ2B; Q9UIF8; AlphaScreen BAZ2B-H3K14Ac peptide displacement; Potency, µM (highest dose often 114 µM), inactives show at the top dose activity change, negative = inhibition, actives largely listed as inhibitors; hit rate 4.4% among 360,000; note: % is set by controls: 0 for no effect and ±100 for the full control effect; nearly all actives have a fitted effect of over 60% in size
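Compounds, titrated to a top concentration of 110 uM, were incubated 30 min at room temperature with preformed BAZ2B/acetyl-K14 H3 peptide complex (50 nM each). Proximity signal was measured by AlphaScreen after 20 min with beads.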
JMJD2A Tudor inh = blocks the human JMJD2A Tudor domain | Potency, µM (series often up to 114 µM), without a hit: at the highest dose activity change, negative = inhibition, usual class: inhibitors | O75164 | hit rate 4.4% among 390,000 | AlphaScreen JMJD2A-Tudor / H3K4me3 peptide binding; note: % is set by controls: 0 for no effect and ±100 for the full control effect; nearly all actives have a fitted effect of over 50% in size
G9a inh = G9a (human) methyltransferase inhibition; Q96KQ7; G9a H3K9 monomethylation, AlphaScreen, 2 h; Potency, µM (top dose mostly 102 µM), for inactives: at the top dose activity, negative = inhibition, hits mostly inhibitors; hit rate 8.8% among 350,000; AID 504332; note: % is set by controls: 0 for no effect and ±100 for the full control effect; nearly all actives have a fitted effect of over 75% in size
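AlphaScreen read-out: biotin-H3K9 peptide (500 nM) methylation by 20 nM enzyme with 20 uM SAM, 2 h at room temperature after 15 min compound preincubation; anti-monomethyl H3K9 antibody plus donor/acceptor beads, 10 min dark.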
HP1b chromo inh = inhibitors of HP1-beta chromodomain binding to methylated histone tails | AlphaScreen HP1-beta / biotin-H3K9me3 peptide binding | Potency, µM (titrated, usually from 114 µM), for inactives: top-dose activity change, negative = inhibition, hits mostly inhibitors | hit rate 0.56% among 390,000 | AID 540317; note: nearly all actives have a fitted effect of over 70% in size
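HP1-beta protein (50 nM final) preincubated 30 min at room temperature with biotinylated H3(1-18)K9me3 peptide (50 nM) in PBS pH 7.4, 0.01% Tween-20, then compound added for 30 min. AlphaScreen streptavidin donor/nickel chelate acceptor beads (10 ug/mL final), 30 min dark, luminescence read.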
L3MBTL1 block = inhibitors of human L3MBTL1. Q9Y468. AlphaScreen L3MBTL1–H3K9me1 peptide binding. Potency, µM (series often up to 57.1 µM), for the others: at the highest dose activity, negative = inhibition, most hits filed as inhibitors. hit rate 0.66% among 230,000. AID 485360; note: % is set by controls: 0 for no effect and ±100 for the full control effect; nearly all actives have a fitted effect of over 60% in size
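AlphaScreen assay: L3MBTL1 (50 nM final) was preincubated 30 min at room temperature with biotinylated H3(1-15)K9me1 peptide (75 nM final), then 30 min with library compounds; streptavidin donor and nickel chelate acceptor beads (10 ug/mL final) added, 30 min dark.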
Sfp inh = blocks B. subtilis Sfp PPTase activity. Biochemical Sfp PPTase activity, qHTS. Q9F4F7. Potency, µM, for inactives: largest response in the series, negative = inhibition, usual class: inhibitors. hit rate 3.5% among 310,000. AID 1490;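 note: the enzyme is Sfp with the accession as filed and its product quenches rhodamine fluorescence; 0% = enzyme reaction without inhibitor and -100% = no enzyme wells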
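Buffer: 50 mM Hepes-Na pH 7.6, 10 mM MgCl2, 0.01% Nonidet P-40, 0.01% BSA. Enzyme 15 nM, pre-exposed to compound 15 min; substrates then added and fluorescence change tracked over 30 min.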
The depositor's hits bear a star; ? = inconclusive; / = no result given; [ ] = dose if it differs, or a comment. In the library only some 12% were active in any assay of this set; here they are far more common. Calls come from the whole dose curve; as a rule, active = well fitted curve in the direction sought with a large enough effect; inconclusive = small, poorly fitted or top-dose-only effect, or another doubt; inactive = no such curve, though single readings can be large; an effect the other way counts as inactive or inconclusive. Potency is the fitted concentration of half-maximal effect.

SMILES | BAZ2B block | JMJD2A Tudor inh | G9a inh | HP1b chromo inh | L3MBTL1 block | Sfp inh
COc1ccc(C(=O)/C(Br)=C/C(=O)O)cc1 | / | / | ? | / | / | 16.4%
CCC(CC)c1nnc(NC(=O)c2cc(-c3ccccc3)nc3ccccc23)s1 | 10.2% | -9.0% | 44.7µM* | 36.6% | 1.1% | -22.1%
COc1ccc(CCNC(=O)c2cccc(-n3cnc4cccnc43)c2C)cc1OC | -8.1% | -7.2% | -29.3%[59 µM] | 27.4% | / | /
Cc1cccc(-n2nnnc2SCC(=O)NC2CCCC2)c1 | / | -2.1% | / | 0.9% | 5.3% | /
C/C(=N/Nc1ccnc2cc(Cl)ccc12)c1ccc(O)cc1 | 44.7µM* | ? | 22.5%[2.33 µM] | -12.8% | -16.8% | /
COCCNC(=O)c1c(NC(=O)c2cc(=O)c3cc(C)cc(C)c3o2)sc2c1CCCC2 | -2.5% | -17.7% | -2.1%[59 µM] | 4.2% | / | /
Cn1cc(S(=O)(=O)N2CCCCC2)cc1C(=O)Nc1ccc(OC(F)(F)F)cc1 | 2.8% | -5.4% | 10.0%[59 µM] | 27.5%[57 µM] | / | /
COc1cccc(NC(=O)CCC2CCN(C(=O)c3scnc3C)CC2)c1 | -6.3% | -11.8% | 26.7% | 17.7% | / | 2.9%
CCOC(=O)c1c(C)[nH]c(C)c1S(=O)(=O)N1CCC(C(=O)N2CCN(c3cccc(C)c3C)CC2)CC1 | -33.2% | -35.3% | -34.0%[59 µM] | 8.1% | / | /
O=C(c1cccs1)N1CCc2c([nH]c3ccccc23)C1c1ccccn1 (stereo unspecified) | ? | ? | 44.7µM* | -1.4% | -7.9% | -7.4%
CSc1ccc(CN2CCN(C(=O)c3ccc([N+](=O)[O-])cc3)CC2)cc1 | 50.1µM* | 22.4µM* | / | ? | -5.1% | -18.9%
Cc1ccccc1NC(=O)Cc1nnc(SCC(=O)NC2=NCCS2)n1C | -1.5% | 25.1µM* | ? | -7.9% | / | 6.7%
NC(=O)C1CCN(c2ncnc3c2c(-c2ccccc2)cn3-c2ccccc2)CC1 | ? | ? | 50.1µM* | 48.3% | / | -10.9%
COc1ccc(/C=C2\SC(=O)N(CCNC(=O)Cc3coc4cc(C)ccc34)C2=O)cc1OC | -38.1% | -27.8% | 10µM* | 10.4% | -22.0% | -22.8%
CN(C(=O)COC(=O)c1ccc2c(c1)NC(=O)CS2)C1CCS(=O)(=O)C1 (stereo unspecified) | 5.9% | -5.3% | 50.1µM* | 15.9% | 1.0% | -8.7%
FC(F)(F)c1ccccc1-c1nc(NCc2cccnc2)c2ccccc2n1 | / | / | -2.2%[0.501 µM] | / | / | -9.3%
Cc1ccccc1NC(=O)CSc1nc(N)c2c3c(sc2n1)CSC(C)(C)C3 | ? | -24.6% | ? | 79.4µM* | -5.3% | -4.4%
CCn1c(CNC(=O)c2ccc(OC)cc2)nnc1SCC(=O)c1ccccc1 | -8.9% | 20µM* | 59.7%[59 µM] | ? | 1.6% | ?
O=S1(=O)C2CC3CCC2(CN1Cc1cccc(F)c1)O3 (stereo unspecified) | / | -15.2% | / | 12.1% | / | 16.0%
Cc1cc(C(=O)NCC2COc3ccccc3O2)c2ccccc2n1 (stereo unspecified) | -17.0% | -3.4% | 44.7µM* | 36.0% | -0.5% | 17.6%
C=CCn1c(=O)c(C(=O)NC(C)c2ccccc2)c(O)c2ccccc21 (stereo unspecified) | 21.9% | 60.0% | 65.9% | 108.3% | / | 5.1%
Cn1c(=O)n(C)c2cc([N+](=O)[O-])c(N3CCN(C(=O)c4ccccc4Cl)CC3)cc21 | 50.1µM* | -12.9% | 7.0% | 11.2% | 5.7% | 8.3%
O=C(C[n+]1ccn(CCCNP2(=O)C=C(c3ccccc3)OC(c3ccccc3)=C2)c1)c1cccs1 | -26.2% | -22.1% | ? | 15.6% | / | -9.8%
C/C(=N/NS(=O)(=O)c1ccccc1)c1ccc(Cl)cc1 | -24.8% | -23.8% | 9.2% | 11.2% | 8.0% | 15.3%
CC(=O)c1ccc(S(=O)(=O)N2CCN(C(=O)c3ccc(COc4ccccc4)o3)CC2)cc1 | -3.0% | -27.6% | 50.1µM* | 5.6% | -2.2% | /
SMILES | BAZ2B block | JMJD2A Tudor inh | G9a inh | HP1b chromo inh | L3MBTL1 block | Sfp inh
Cn1nc(C(=O)NC2CCC(O)CC2)c2ccccc2c1=O (stereo unspecified) | -1.8% | 5.4% | 0.3%[12.7 µM] | 41.1% | 7.1% | /
O=C(O)CCC(=O)N1CCN(S(=O)(=O)c2ccc3ccccc3c2)CC1 | -10.0% | 6.3% | -7.7% | 30.4% | / | -0.9%
COc1cc(CCC(=O)Nc2ccc(C)c(S(=O)(=O)N3CCCCCC3)c2)cc(OC)c1OC | -3.7% | -26.4% | 18.9%[12.7 µM] | -12.8% | -1.8% | /
COc1cccc(-n2c(=O)c3sccc3n(Cc3cc(=O)n4cc(Cl)ccc4n3)c2=O)c1 | -6.1% | -9.2% | 9.5%[59 µM] | 12.9% | / | /
CCOC(=O)C1C(=O)CC(C)(O)C(C(=O)OCC)C1c1ccc(N(CC)CC)cc1 (stereo unspecified) | -19.0% | -23.2% | 14.1µM* | 5.4% | 17.3%[11.4 µM] | 14.7%
CCc1ccccc1NC(=O)CCS(=O)(=O)c1ccc(OC)cc1 | ? | 89.1µM* | 14.1µM* | ? | / | -16.0%
CCOc1ccc2cc(C3CC(c4ccco4)=NN3S(C)(=O)=O)c(Cl)nc2c1 (stereo unspecified) | -30.4% | -28.3% | 44.7µM* | -16.9% | -16.1% | 1.7%
O=C(NC(=S)NCc1ccccc1)c1ccccc1F | 6.4%[57.1 µM] | 33.7% | 57.5% | 127.7% | 10.0% | 10.6%
Cc1ccc2nc(Cl)c3nnnn3c2c1 | -4.2% | 0.7% | -6.0%[59 µM] | 49.4% | / | -12.7%
COc1ccc(Nc2ccccc2N)cc1 | 35.5µM* | 44.7µM* | 15.8µM* | ? | -7.0% | -29.6%
O=C(O)c1ccc(-n2cccc2/C=C2/NC(=O)N(c3ccccc3)C2=O)cc1 | 12.6µM* | 25.1µM* | 8.91µM* | 15.8µM* | / | -20.4%
CCOc1ccc2nc(NC(=O)Cn3c(C)csc3=O)sc2c1 | -7.0% | -17.2% | 39.8µM* | 12.9% | 1.6% | /
COc1ccccc1/C=C/C(=O)OCC(=O)N1CCN(S(=O)(=O)c2ccc(C)cc2C)CC1 | 11.8% | -15.8% | -33.4% | 9.7% | ? | /
Cc1ccc(-c2csc(=Nc3ccccc3)n2Cc2ccc3c(c2)OCO3)cc1C | 100µM* | ? | 14.1µM* | -7.0% | / | /
Cc1ccc(NC(=O)c2ncn(CCCN3CCN(Cc4cccc5ccccc45)CC3)n2)cc1C | / | 50.1µM* | / | ? | / | /
CCSc1ccc2nnc(-c3cccc(F)c3)n2n1 | 11.5% | 79.4µM* | 3.98µM* | -36.8% | ? | ?
O=C(CCCc1c[nH]c2ccccc12)NCCc1c[nH]c2ccccc12 | ? | ? | 44.7µM* | ? | / | 18.0%
CN(C)CCNC(=O)c1cccc(NS(=O)(=O)c2ccc(Cl)c(Cl)c2)c1 | / | -3.5% | ? | 13.0% | 0.8% | -20.6%

High-throughput results (PubChem BioAssay)
